Each structure is given as a SMILES string. Among all 65,000 compounds or so, about 2,100 (3.2%) showed an effect of 50% or more. The median lay at about -52%. The full list was thinned out, with strong results kept by preference.

This experiment concerns Plasmodium falciparum. As to the kind of experiment: Screen against P. falciparum Asexual Blood Stage (ABS), at 5uM. In kind it is functional, Dd2. The following applies: tested at 5 uM.
`CC1c2ncc(CN3CCN(C)CC3)n2CCN1Cc1ccccn1` (centres undefined): the INHIBITION was -124%.

For the compound `Cc1ccc(C(=O)N2CCc3ncnc(-c4cnn(C)c4)c3CC2)o1`, the INHIBITION is given as -34.2%.

Turning to `CCc1cnc(CN(C)C(=O)Nc2cnn(CC3CCCO3)c2)s1` (centres undefined), the INHIBITION is -48.8%. In the case of `Fc1cccc(-n2ccc(CN3CCCC3Cn3cccn3)n2)c1` (centres undefined), the INHIBITION is 4.96%. Next, `CC(=O)N1CCO[C@@H]2CN(S(=O)(=O)c3ccc(F)cc3)CC[C@@H]2C1`: -83.8%; `Cc1cc(C[C@@H]2CCC[C@H]2NCc2ccccc2C)on1`: 65.1%. As for `c1ccc(-c2ncc(CN3CCCCC3CCn3cccn3)cn2)nc1` (centres undefined), the INHIBITION worked out at 51%. The value for `CC(=O)N1[C@H](CN(C)C)C[C@@H]2CN(C(=O)c3ccsc3)CC[C@@H]21` was -108%. Next, `CS(=O)(=O)NCCCN1CCCC1c1ccccc1` (centres undefined): -93.1%; `CN(Cc1cccnc1)[C@@H]1CN(Cc2nccn2C)[C@@H]2CCCO[C@H]12`: -13.9%.

In the case of `CCCC(=O)N1Cc2ccccc2CC2(CCN(C)C2)C1` (centres undefined), the INHIBITION is recorded as 8.68%.

On to `CCOCC(O)CN1CCN(C(=O)c2ccc(C)nc2)CC1` (centres undefined), for which the INHIBITION amounted to 60.7%. Next, `Cc1nn(C)c(C)c1CNCc1cccnc1N1CCOCC1`: -43.9%. The value for `Cc1n[nH]c(C)c1-c1cc(-c2ccc[nH]2)nc(N)c1C#N` was -185%; that for `O=C(O)CC(CC(=O)NCCc1ccsc1)c1cccs1` (centres undefined) was -112%; that for `CN1CCOC(CNC(=O)C2(c3cccc(C(F)(F)F)c3)CCCC2)C1` (centres undefined) was 55.9%. Next, `N#Cc1ccccc1N1CCN(C(=O)NCC(=O)N2CCCC2)CC1`: -1.82%; `CC(C)c1nc(CN2CCCCC2Cn2cncn2)cs1` (centres undefined): -30.9%. With `Nc1nc2c(c(NC(Cn3cccn3)c3ccccc3)n1)CCNCC2` (centres undefined), the INHIBITION is listed as -40.8%. On to `CCC(CN1CCCC1)NC(=O)C1(c2ccc(F)cc2)CC1` (centres undefined), for which the INHIBITION amounted to 59.1%. Next, `O=C(NC1CCCN(CCCc2ccccc2)C1)C1=CCCCC1` (centres undefined): 2.46%. Next, `COc1ccccc1NC(=O)N(CCO)Cc1ccsc1`: -19.5%; `N#Cc1ccc(CNc2cnn(CCN3CCOCC3)c2)cc1`: -16.7%; `CN1C[C@H](c2ccccc2)[C@H]2CN(C(=O)Cc3cccc(O)c3)CC[C@H]21`: 48.1%. For the compound `CCC(N)C(=O)N1CCC(OCc2ccc(Cl)c(Cl)c2)CC1` (centres undefined), the INHIBITION is 65.5%.

Regarding `Clc1cccc(Cl)c1CNCCOc1ccccn1`, the INHIBITION is on record as -77.7%. Take `O=C(CN1CCOCC1)N(c1ccccc1)c1ccccc1`: the INHIBITION was -110%.

For `COc1ccc(NC(=O)c2cnc(N3CCN(C)CC3)nc2C)cc1`, the INHIBITION is listed as -103%.

For `Cc1ccc2cccc(S(=O)(=O)N(C)CC3CCN(C)C3)c2n1` (centres undefined), the INHIBITION is 37.8%. Take `CS(=O)(=O)NCC1CCCCN1Cc1ccccc1C#N` (centres undefined): the INHIBITION was -34.1%. As for `Cc1cnn(CC2CCN(CC(O)COc3ccc(F)cc3)CC2)c1` (centres undefined), the INHIBITION is -39.2%.

In the case of `N[C@@H]1c2ccccc2C2(CCN(c3ccc(C(F)(F)F)cn3)CC2)[C@H]1O`, the INHIBITION was -38.4%. In the case of `CSCCN1CCC(NC(=O)c2cccc(C3CCCNC3)c2)CC1` (centres undefined), the INHIBITION was -131%. With `COc1c(CNCC(O)c2ccccc2)c(C(C)C)nn1C` (centres undefined), the INHIBITION is given as 0.811%. Next, `CCCc1ncc(C(=O)N2CCOc3ncccc32)s1`: -13.4%. The value for `CN1CCN(C(CNC(=O)CCn2cccn2)c2cccs2)CC1` (centres undefined) was -29.5%; that for `CCn1ccnc1CNCC(c1ccc(C)s1)N1CCOCC1` (centres undefined) was 54.1%; that for `CC1CN(c2ncccc2C(=O)Nc2cccc3c2CCCC3)CCN1` (centres undefined) was 10.3%. The value for `COCC(=O)N1CCN(Cc2cccnc2)c2ncccc2C1` was -53.1%; that for `COc1ccccc1-n1nc(CC(C)C)nc1CSc1nnc(N)s1` was -36.5%.

Turning to `COC1CCN(CCNC(=O)NCC(C)c2cccc(C)c2)CC1` (centres undefined), the INHIBITION was 54.5%. Next, `CCN(CC1CN(Cc2ccn(C(C)C)n2)CCO1)c1cccnn1` (centres undefined): -94%. Next, `CNC(=O)N1C[C@@H]2C[C@H](C(=O)Nc3cccnc3)[C@H](C1)O2`: -142%; `COCCN(CC1CCCN(C2Cc3ccccc3C2)C1)C(=O)COC` (centres undefined): 39.5%. `CN1CCC(N(C)C[C@H]2CC[C@@H](Cc3cccc(CO)c3)O2)CC1`: the INHIBITION is -125%.

As for `O=C(Cc1cccs1)Nc1cnn(C2CCOCC2)c1`, the INHIBITION was -142%. Next, `CO[C@H]1CCN(Cc2nccs2)C[C@@H]1Cc1ccccc1`: -25.6%. On to `COC[C@@]12CCC[C@@H]1CN(C(=O)CN(C)C)C2`, for which the INHIBITION is recorded as -1.68%. As for `Cc1ccc(CN2CCOCC3(CCN(Cc4cccs4)C3)C2)o1` (centres undefined), the INHIBITION is listed as 41.9%.

With `NCC1Cc2cc(-c3cncc(C(=O)N4CCCCC4)n3)cc(F)c2O1` (centres undefined), the INHIBITION worked out at 51.3%. Next, `CN(C)C1Cc2ccccc2N(S(=O)(=O)c2ccc(C#N)cc2)C1` (centres undefined): 49.9%.

In the case of `CN(Cc1ccccc1)S(=O)(=O)N1C[C@H](C2CC2)[C@@H](N)C1`, the INHIBITION was 58%. Regarding `CN(C)C(=O)Cc1nc(CN2CCOC(Cn3cccn3)C2)cs1` (centres undefined), the INHIBITION was determined as -56%. The value for `c1ncn(Cc2ccc(CNCc3ccc4c(c3)OCCO4)cc2)n1` was 0.0598%.

`CCCN1CCC(CNC(=O)C2(c3ccccc3)CCC2)C1` (centres undefined): the INHIBITION amounted to 66.3%. Turning to `CNCCCNc1nc(C2CCCC2)nc2c1cnn2C`, the INHIBITION was -38.7%. The value for `O=C1NCc2ccccc2CC12CCCN(Cc1ccsc1)C2` (centres undefined) was 64.3%. The value for `COc1ccc(CN2C[C@@H]3CN(Cc4cccnc4)CCO[C@@H]3C2)cc1` was -76.4%. Next, `CCc1cc(=O)n(CC(=O)N2CCC(C)CC2)c(-c2ccccc2)n1`: -53.5%; `COc1cccc(COCC(=O)N2CCCC2Cn2cccn2)c1` (centres undefined): -10.1%.

In the case of `Cc1ccnc(NCCCN2CCc3ccccc32)n1`, the INHIBITION was 19.8%. With `NC(=O)c1cccc(C2CCN(c3ncccn3)CC2)n1`, the INHIBITION was -58%.

In the case of `Cc1ccc(C2CN(c3nnc(C(F)F)s3)CCO2)c(C)c1` (centres undefined), the INHIBITION is given as -42.4%.

Take `CN(CC1CCCO1)c1nc(-c2cccnc2)nc2c1CCNCC2` (centres undefined): the INHIBITION is recorded as -40%.
